Source: publication PMC6212790, “How bacterial xenogeneic silencer rok distinguishes foreign from self DNA in its resident genome”
In all, about 33,000 sequences were measured (“e-score”: median about -0.037, highest 2% from about 0.34 on). This excerpt belongs to a sample that is enriched for the highest values.

Each sequence was assayed against T1, GST-Rok (full length) (Bacillus subtilis subsp. subtilis str. …, UniProt O34857 1-191) (assay: protein binding microarray; Rok is a gene silencer of Bacillus subtilis; high values mean tight binding). Settings: protein: recombinant; tags: GST (pTH5325, pDEST15-Magic modified); dsDNA, one strand shown.
T1 sequence: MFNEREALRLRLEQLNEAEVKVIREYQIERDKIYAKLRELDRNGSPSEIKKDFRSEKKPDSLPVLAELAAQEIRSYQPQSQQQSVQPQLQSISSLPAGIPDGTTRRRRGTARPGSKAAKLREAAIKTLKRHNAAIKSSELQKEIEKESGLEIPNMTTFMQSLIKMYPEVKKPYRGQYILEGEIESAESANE
Procedure, shortened: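 Each has a 25-mer constant primer and a 35-mer variable part from a de Bruijn sequence of order 10, covering every non-palindromic 8-mer at least 32 times (palindromic 16). Preference for each 8-mer is given as a rank-based, unitless enrichment score (E-score). Its range runs from 0.5 (most favored) to −0.5 (most disfavored).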

Sequence	binding signal
GACAAACA	0.0661 E-score
CGAAATTC	0.341 E-score
ACCTACCG	0.169 E-score
CATGCGGC	-0.125 E-score
GTAATTAC	0.421 E-score
GTAATAGA	0.257 E-score
TATATAGA	0.404 E-score
CTTTCTAA	0.162 E-score
TGTTGTAA	0.142 E-score
CGGTAGTC	0.173 E-score
ATTATACC	0.269 E-score
ATAGAAAT	0.337 E-score
ACCCTAAA	0.024 E-score
CTGCTTTA	0.0813 E-score
TAAAACTA	0.375 E-score
AGTAGCTG	0.204 E-score
GTACCTAA	0.132 E-score
TATTGAAA	0.0126 E-score
ATAGATAG	0.34 E-score
AAGTAGAA	0.305 E-score
AAGTAACA	0.207 E-score
AGATTCGG	0.0606 E-score

Sequence	binding signal
CTCTTTAC	0.158 E-score
GATCTAAC	0.12 E-score
AAAACTAT	0.433 E-score
ACAAAATA	0.34 E-score
CTGTCTAA	-0.0397 E-score
AAACTATG	0.195 E-score
CACTTATC	0.23 E-score
TAAGCCGA	-0.0712 E-score
AACGACAG	0.0268 E-score
GGTTGGTA	0.109 E-score
ACTATTAC	0.407 E-score
ACATAGAC	0.0568 E-score
AAAGCCGG	-0.147 E-score
ATTAACCG	0.0492 E-score
CTCTCTAC	0.0296 E-score
ACATATGG	0.168 E-score
ATTGTTTA	-0.087 E-score
CTACGGTA	0.175 E-score
AGCTAGAT	0.215 E-score
CATATAGG	0.175 E-score
AAATTTAC	0.336 E-score
CGTGGCTC	-0.0956 E-score

Sequence	binding signal
ATCGATAA	0.332 E-score
GCTATCAC	0.244 E-score
CCTGTAAG	-0.159 E-score
ACTAGATA	0.402 E-score
CTACCATA	0.328 E-score
CATAATCA	0.164 E-score
AGAACTAT	0.381 E-score
AATGGGAG	-0.0919 E-score
CAAATATC	0.285 E-score
ATTTGGGA	-0.131 E-score
GAATGGTA	0.317 E-score
AAGGAATC	-0.0168 E-score
CTGTCCAC	-0.116 E-score
AAGCTAAG	-0.0658 E-score
CCAAGAAC	-0.19 E-score
ATAGGTAG	0.41 E-score
ACCAGCCG	0.0494 E-score
CTGTAGAC	0.117 E-score
AGTATTAA	0.29 E-score
CTAATATA	0.349 E-score
ACAAATAA	0.333 E-score
AAAACTAG	0.334 E-score

Sequence	binding signal
CCAGACGG	-0.108 E-score
ATATGGAG	0.202 E-score
GGAGGTGA	-0.124 E-score
ATAGGTCC	0.123 E-score
ACTAGTTA	0.44 E-score
AAATAGTC	0.119 E-score
CAATATTA	0.254 E-score
ATCTACAA	0.276 E-score
CGCGACAG	0.0354 E-score
ACGAGTTG	0.149 E-score
ACGCCGAC	-0.196 E-score
CACTGCTA	0.106 E-score
GGGGTAGA	0.011 E-score
AGCCGGAT	-0.184 E-score
AAAAATAT	0.319 E-score
AATACTCA	0.174 E-score
ACTAGAAC	0.296 E-score
ATAGTAGC	0.315 E-score
AACCAGAG	-0.187 E-score
ATAATAAT	0.372 E-score
ATTATATC	0.377 E-score
GTATATAC	0.432 E-score

Sequence	binding signal
ATTACGTA	0.38 E-score
ATAGAGAT	0.0483 E-score
TAATTTAA	0.356 E-score
ACCTATAT	0.301 E-score
CGAATATA	0.321 E-score
CAACTACC	0.303 E-score
AGATAGCG	0.22 E-score
GTACTACA	0.314 E-score
TAAATATA	0.394 E-score
TATGTAGA	0.292 E-score
GTAGTAGA	0.33 E-score
AACGCCCT	-0.11 E-score
GTATAGAA	0.329 E-score
CTGGCAAA	-0.152 E-score
ATTATATG	0.269 E-score
CTATATAG	0.402 E-score
GACGATGA	-0.103 E-score
ATTAAGAC	-0.0587 E-score
GATAGAAC	0.278 E-score
AAGTAATA	0.275 E-score
GATTTTAC	0.18 E-score
AATCTATG	0.174 E-score
